Where “and” joins values, the source holds several entries; their conditions need not be identical. Identical values can stand only once. Calls of active or inactive are those of the source. Unless noted, how the calls were made is not given here.
Columns and labels:
[1] = liver-stage malaria parasite load reduction – cell-based, known kinase inhibitor set, luminescence, hepatoma host viability (AID 624392); conditions: Plasmodium liver stage in hepatoma cells, luciferase luminescence, concentration not given here; liver cell % of control: measured here: host liver cell viability; parasite % of control: stronger effect = lower value;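 further: infected cells incubated roughly two days before readout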
[2] = altered dexamethasone sensitivity, NF-kB reporter, cell-based, luciferase, IL-1B stimulus (AID 624486); conditions: IL-1B + dexamethasone, luminescence; percent of negative control (+Dex): actives lie on both sides, concentration not given here; z-score: measured here: IL-1B alone, no Dex;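 on percent of negative control (+Dex): 100% = mean signal of vehicle control wells on the plate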
[3] = biological target: Cellular tumor antigen p53 (Homo sapiens) (UniProt P04637); assay: GFP-p53 level modulators in HPV16+ cells – imaging, known kinase inhibitor set, EGFP/DsRed ratio (AID 1053116); conditions: GFP-p53 stability, stronger effect = higher value; EGFP object count: measured here: GFP-p53 positive objects count;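 further: cells exposed to compounds for 24 h at 37 °C before reading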
Chain of Cellular tumor antigen p53 (Homo sapiens) (P04637 whole entry, looked up): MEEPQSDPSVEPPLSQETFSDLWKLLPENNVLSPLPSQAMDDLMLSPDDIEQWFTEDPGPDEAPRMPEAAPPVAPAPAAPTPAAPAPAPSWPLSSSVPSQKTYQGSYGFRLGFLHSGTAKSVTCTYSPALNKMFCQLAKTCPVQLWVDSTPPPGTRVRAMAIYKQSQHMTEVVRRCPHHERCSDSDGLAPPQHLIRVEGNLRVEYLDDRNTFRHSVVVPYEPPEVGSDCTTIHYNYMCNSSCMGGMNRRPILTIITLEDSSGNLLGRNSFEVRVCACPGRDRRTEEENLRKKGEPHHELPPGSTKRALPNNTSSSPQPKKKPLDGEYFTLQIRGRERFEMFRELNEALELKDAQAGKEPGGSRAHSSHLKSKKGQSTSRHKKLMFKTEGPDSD

[4] = inducers of IRF3 signaling, differentiated THP-1 – cell-based, PMA-stimulated THP-1, luminescence (AID 1053176); conditions: PMA-differentiated THP-1, IRF3 reporter luminescence; stronger effect = higher value
[5] = C. elegans survival during P. aeruginosa infection – whole organism (AID 651566);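 further: tested at 14 µM; sign flipped so higher z means a lower ratio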; conditions: C. elegans killed by P. aeruginosa, survival ratio
[6] = pro-inflammatory signaling induction in mouse macrophages – cell-based, murine, luminescence (AID 652131); conditions: murine macrophage pro-inflammatory reporter, stronger effect = higher value
[7] = MELAS cybrid and Rieske KO viability enhancers – cell-based, MELAS cybrids, Rieske KO mouse fibroblasts, CellTiter-Glo, primary screen (AID 1508586;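 active means mean z-score across replicates of 1.96 or higher in either the MELAS or the Rieske mutant cell line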;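 further: z relative to plate mean and SD of compound and empty wells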); conditions: low glucose
[8] = MELAS cybrid survival, CellTiter-Glo 48 h, stronger effect = higher value
[9] = Rieske KO mouse fibroblast survival, CellTiter-Glo 72 h

| Structure (SMILES) | liver cell % of control [1] | parasite % of control [1] | percent of negative control (+Dex) [2] | z-score [2] | EGFP object count [3] | EGFP/DsRed ratio [3] | fraction signal [4] | z-score [5] | z-score [6] | z-score [7, 8] | z-score [7, 9] |
| --- | --- | --- | --- | --- | --- | --- | --- | --- | --- | --- | --- |
| O=C1C(c2c[nH]c3ccccc23)=C(c2c[nH]c3ccccc23)C(=O)N1O | 107% | 29% (inactive) | 94% (inactive) | -1.25 | 5.5 | 0.0849 (inactive) | 0.0015 (inactive) | – | – | – | – |
| CC(=O)NC(Cc1ccc(OP(=O)(O)O)cc1)C(=O)NC1CCC(=O)N2CCCC(C(=O)NCc3ccccc3)N2C1=O (stereo unspecified) | 105% | 55% (inactive) | 102% (inactive) | 0.685 | 1.5 | 0.0487 (inactive) | -0.0115 (inactive) | – | – | – | – |
| Cn1c(-c2ccncc2)c(-c2ccc(F)cc2)c2ncccc21 | 100% | 44.7% (inactive) | 104% (inactive) | 1.04 | 3 | 0.0799 (inactive) | -0.0005 (inactive) | – | – | – | – |
| O=C1N=c2ccc(N=Cc3c(O)[nH]c4ccccc34)cc2=N1 | 79.5% | 117% (inactive) | 86% (inactive) | -0.205 | 5.5 | 0.268 (inactive) | -0.0005 (inactive) | -0.24 (inactive) | 1.12 (inactive) | 1.49 (inactive) | -0.0625 |
| CS(=O)(=O)N1CCC(n2c(=O)c(Oc3ccc(F)cc3F)cc3cnc(NC4CCOCC4)nc32)CC1 | 112% | 64.5% (inactive) | 95% (inactive) | -0.51 | 2 | 0.107 (inactive) | 0.0035 (inactive) | – | – | – | – |
| COc1cccc(C2=C(c3cn(C)c4cc(F)ccc34)C(=O)NC2=O)c1 | 128% | 31.5% (inactive) | 114% (inactive) | 0.535 | 7 | 0.327 (inactive) | 0.0095 (inactive) | – | – | – | – |
| Cc1ccc(C(=O)NC2CCCCC2)cc1-c1ccc(C(=O)NCC2CC2)cc1 | 103% | 134% (inactive) | 88.5% (inactive) | 0.05 | 5.5 | 0.116 (inactive) | -0.007 (inactive) | 1.71 (inactive) | 0.167 (inactive) | -0.861 (inactive) | 0.203 |
| Nc1c(C(=O)c2cccc(C#CCN3CCCCC3)c2)cnn1-c1ccc(F)cc1 | 91.6% | 50.5% (inactive) | 101% (inactive) | 0.935 | 1.5 | 0.0667 (inactive) | 0.0075 (inactive) | – | – | – | – |
| Nc1c(C(=O)c2cccc(C#CCO)c2)cnn1-c1ccc(F)cc1 | 100% | 58.9% (inactive) | 108% (inactive) | 1.13 | 1.5 | 0.0236 (inactive) | 0.008 (inactive) | – | – | – | – |
| Nc1c(C(=O)c2ccccc2)cnn1-c1ccc(F)cc1 | 97.1% | 76.7% (inactive) | 152% (active) | 5.57 | 5 | 0.17 (inactive) | -0.0025 (inactive) | – | – | – | – |
| Cn1cc(C2=C(c3c4n(c5ccccc35)CCNC4)C(=O)NC2=O)c2ccccc21 | 79.3% | 40.6% (inactive) | 97.5% (inactive) | -0.32 | 25 | 0.0526 (inactive) | -0.007 (inactive) | – | – | – | – |
| CNCC#Cc1c(F)ccc2c1C(=Cc1[nH]ccc1OC)C(=O)N2 | 149% | 6.77% (inactive) | 162% (active) | 1.97 | 39 | 0.619 (inactive) | -0.0115 (inactive) | – | – | – | – |
| CC(=O)NC(Cc1ccc(OP(=O)(O)O)cc1)C(=O)NC1CCC(=O)N2CCCC(C(=O)NCc3ccc(O)cc3)N2C1=O (stereo unspecified) | 107% | 44.4% (inactive) | 94.5% (inactive) | 0.215 | 6 | 0.202 (inactive) | -0.007 (inactive) | – | – | – | – |
| Cc1ccc2c(c1)c(C1=C(c3cn(C)c4ccccc34)C(=O)NC1=O)cn2C | 83% | 41.7% (inactive) | 102% (inactive) | -1.36 | 174 | 0.907 (active) | -0.003 (inactive) | – | – | – | – |
| Cn1cc(C2=C(c3cn(C)c4ccc(N)cc34)C(=O)NC2=O)c2ccccc21 | 95.1% | 36.7% (inactive) | 98% (inactive) | 0.385 | 11 | 0.25 (inactive) | -0.0115 (inactive) | – | – | – | – |
| CCc1c(C)nc2sc3c(N)ncnc3c2c1C | 221% | 5.86% (inactive) | 53.5% (active) | -4.42 | 3.5 | 0.129 (inactive) | -0.001 (inactive) | – | – | – | – |
| Cn1cc(C2=C(c3cc[nH]c3)C(=O)NC2=O)c2ccccc21 | 109% | 26.8% (inactive) | 104% (inactive) | 0.12 | 3 | 0.329 (inactive) | -0.0025 (inactive) | – | – | – | – |
| CCn1c(-c2nonc2N)nc2cnc(Oc3cccc(NC(=O)c4ccc(N(C)C)cc4)c3)cc21 | 88.6% | 248% (inactive) | 96% (inactive) | -0.295 | 3.5 | 0.117 (inactive) | -0.0105 (inactive) | -0.06 (inactive) | 1.22 (inactive) | 0.0951 (inactive) | 0.0229 |

| Structure (SMILES) | liver cell % of control [1] | parasite % of control [1] | percent of negative control (+Dex) [2] | z-score [2] | EGFP object count [3] | EGFP/DsRed ratio [3] | fraction signal [4] | z-score [5] | z-score [6] | z-score [7, 8] | z-score [7, 9] |
| --- | --- | --- | --- | --- | --- | --- | --- | --- | --- | --- | --- |
| CC(C)(O)Cn1c(=O)c(Oc2ccc(F)cc2F)cc2cnc(NC3CCOCC3)nc21 | 105% | 58.9% (inactive) | 86% (inactive) | -0.37 | 4 | 0.0773 (inactive) | -0.0135 (inactive) | – | – | – | – |
| CCCN1CCC(c2ccc(Nc3nc(Nc4cc(F)ccc4C(N)=O)c4cc[nH]c4n3)c(OC)c2)CC1 | 73% | 355% (inactive) | 72% (inactive) | -1.46 | 22.5 | 0.237 (inactive) | -0.0085 (inactive) | 0.62 (inactive) | -0.577 (inactive) | -0.472 | 7.31 |
| Cn1cc(C2=C(c3cn(C)c4c([N+](=O)[O-])cccc34)C(=O)NC2=O)c2ccccc21 | 78.7% | 22.7% (inactive) | 102% (inactive) | -0.03 | 18.5 | 0.137 (inactive) | -0.005 (inactive) | – | – | – | – |
| Nc1c(C(=O)c2cccc(C(O)(CO)CO)c2)cnn1-c1ccc(F)cc1 | 95.6% | 51.5% (inactive) | 104% (inactive) | 0.905 | 3 | 0.0614 (inactive) | 0.0095 (inactive) | – | – | – | – |
| CNCC1CCn2c(c(C3=C(c4cn(C)c5ccccc45)C(=O)NC3=O)c3ccccc32)C1 (stereo unspecified) | 101% | 45.7% (inactive) | 94.5% (inactive) | -0.52 | 1 | 0.0128 (inactive) | -0.0115 (inactive) | – | – | – | – |
| Cn1cc(C2=C(c3cn(CCCCC(=N)N)c4ccccc34)C(=O)NC2=O)c2ccccc21 | 133% | 22.6% (inactive) | 98% (inactive) | 0.29 | 10.5 | 0.2 (inactive) | 0.0055 (inactive) | – | – | – | – |
| COc1cc(F)c(F)c(F)c1C(=O)c1cnc(NC2CCN(S(C)(=O)=O)CC2)nc1N | 92.2% | 450% (inactive) | 122% (inactive) | 0.18 | 3 | 0.21 (inactive) | -0.0095 (inactive) | – | – | – | – |
| Cn1cc(C2=C(c3cccc(Br)c3)C(=O)NC2=O)c2ccccc21 | 153% | 39.5% (inactive) | 110% (inactive) | -0.515 | 3.5 | 0.13 (inactive) | 0.0055 (inactive) | – | – | – | – |
| Cn1cc(C2=C(c3cn(CCCCCO)c4ccccc34)C(=O)NC2=O)c2ccccc21 | 97.8% | 31.3% (inactive) | 101% (inactive) | -1.23 | 18.5 | 0.347 (inactive) | -0.0115 (inactive) | – | – | – | – |
| CC(=O)Nc1ccc2c(C3=C(c4cn(C)c5ccccc45)C(=O)NC3=O)cn(C)c2c1 | 83.1% | 16.4% (inactive) | 114% (inactive) | -1.25 | 61.5 | 0.596 (active) | -0.009 (inactive) | – | – | – | – |
| O=C1NC(=NCc2cccs2)OC1=Cc1ccc2ncccc2c1 | 113% | 64.9% (inactive) | 55% (active) | -4.77 | 3.5 | 0.0818 (inactive) | -0.0135 (inactive) | – | – | – | – |
| Cn1cc(C2=C(Oc3ccccc3)C(=O)NC2=O)c2ccccc21 | 109% | 43% (inactive) | 102% (inactive) | 0.18 | 41 | 0.339 (inactive) | -0.0005 (inactive) | – | – | – | – |
| CC(O)CNc1cc(-c2[nH]c3cccnc3c2-c2ccc(F)cc2)ccn1 (stereo unspecified) | 229% | 13.2% (inactive) | 106% (inactive) | 0.42 | 4 | 0.042 (inactive) | 0.0055 (inactive) | – | – | – | – |
| CC(CS(C)(=O)=O)Nc1ncc2cc(Oc3ccc(F)cc3F)c(=O)n(C)c2n1 (stereo unspecified) | 125% and 102% | 49.1% (inactive) and 48.7% (inactive) | 99.5% (inactive) and 101% (inactive) | 0.115 and 0.87 | 5.5 and 3.5 | 0.387 (inactive) and 0.111 (inactive) | -0.005 (inactive) and -0.0115 (inactive) | – | – | – | – |
| Cn1c(=O)c(Oc2ccc(F)cc2F)cc2cnc(NC3CCOC3)nc21 (stereo unspecified) | 96.2% | 51.2% (inactive) | 104% (inactive) | 0.575 | 4.5 | 0.257 (inactive) | -0.001 (inactive) | – | – | – | – |
| COc1ccc2c(C3=C(c4cn(C)c5ccccc45)C(=O)NC3=O)cn(C)c2c1 | 79.3% | 31.4% (inactive) | 113% (inactive) | -1.48 | 66 | 0.456 (inactive) | -0.007 (inactive) | – | – | – | – |
| CCCn1cc(C2=C(c3cn(C)c4ccccc34)C(=O)NC2=O)c2ccccc21 | 101% | 78.5% (inactive) | 102% (inactive) | 0.09 | 17.5 | 0.158 (inactive) | 0.0035 (inactive) | – | – | – | – |

Reference: PubChem BioAssay
